Reference: PubChem BioAssay
Several values for one entry are separate records, joined by “and”; a condition that tells them apart may be missing. Identical values can stand only once. Values without a mark were called inactive.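 How the source made its calls: active means inhibition at or above 50% relative to wild type and mutant plate controls; inactive means inhibition below 50%.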

Test: inhibitors of Chlamydomonas gravitaxis, primary screen, whole organism, Chlamydomonas reinhardtii, WT vs cilia-less mutant, absorbance, 96-well (AID 463189);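 further: 0% = wild type cc124 cells in DMSO and 100% = ciliumless bld1 mutant cells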
Conditions: OD600 absorbance, 2 days, at 10 µM, stronger effect = higher value

Row | Structure (SMILES) | inhibition
1 | CC(C(=O)O)c1ccc(CC2CCCC2=O)cc1 (stereo not given) | -6.18%
2 | Nc1cc(=O)[nH]c(N)n1 | -17.2%
3 | Cn1cc(C(F)(F)F)nc1-c1ccc(OCC(O)CNCCOc2ccc(O)c(C(N)=O)c2)cc1 (stereo not given) | -6.96%
4 | c1cnc2c(c1)ccc1cccnc12 | 10.8%
5 | Nc1ncnc2c1c(-c1ccc(Oc3ccccc3)cc1)cn2C1CCCC1 | 35.3%
6 | CCCCCCCCCC(=O)NC(CN1CCOCC1)[C@H](O)c1ccccc1 (stereo not given in full) | -8.57%
7 | CC1(C)CCC(NC(=O)[C@@H](N)CCC(=O)O)CC1 | 2.89%
8 | C=CCN1CCc2cc(O)c(O)cc2C(c2ccccc2)C1 (stereo not given) | 8.31%
9 | CN1CCN(CC/C=C2/c3ccccc3Sc3ccc(S(=O)(=O)N(C)C)cc32)CC1 | 19.2%
10 | Cc1cn[nH]c1 | 7.85%
11 | O=C(c1cc(O)c(O)c([N+](=O)[O-])c1)c1ccccc1F | -0.57%
12 | CC1(C)C(=O)N(CCN2CCC(C(=O)c3ccc(F)cc3)CC2)c2ccccc21 | 5.57%
13 | O=C1Nc2ccc(I)cc2/C1=C/c1cc(Br)c(O)c(Br)c1 | -6.77%
14 | CN(C)c1nc(N)c(C(=O)N=C(N)N)nc1Cl | 1.32%
15 | CCCCCC[C@@H]([C@@H](C)O)n1cnc2c(N)ncnc21 | -0.492%
16 | CCCc1c(OCCCOc2ccc(OCC(=O)O)cc2)ccc(C(C)=O)c1O | 0.316%
17 | CC(C)[C@@H](CO)Nc1nc(Nc2cccc(Cl)c2)c2ncn(C(C)C)c2n1 | -2.67%
18 | OC(CN1CCC(Cc2ccc(F)cc2)CC1)c1ccc(Cl)cc1 (stereo not given) | -0.098%
19 | O=c1ccc2ccc(O)c(O)c2o1 | -4.31%
20 | NC(=O)c1ncn([C@@H]2O[C@H](CO)[C@@H](O)[C@H]2O)c1O | 13.2%

Row | Structure (SMILES) | inhibition
21 | OC[C@H]1O[C@@H](n2cnc3cncnc32)[C@H](O)[C@@H]1O | 6.38%
22 | N[C@@H](Cc1cnc[nH]1)C(=O)O | -1.75%
23 | CC(C(O)c1ccc(O)cc1)N1CCC(Cc2ccccc2)CC1 (stereo not given) | 1.86%
24 | Cc1cc(NC(=O)Nc2ccc3c(ccn3C)c2)sn1 | 5.1%
25 | COc1cc(=O)n(C)c2c(OCC(O)C(C)(C)O)cccc12 (stereo not given) | -8.37%
26 | CCC(=O)c1ccc2c(c1)N(CCCN(C)C)c1ccccc1S2 | 46.1%
27 | N[C@@H](CS(=O)O)C(=O)O | 7.29%
28 | COc1cc2nc(N3CCN(C(=O)OCc4ccccc4)C(C(=O)NC(C)(C)C)C3)nc(N)c2cc1OC (stereo not given) | -7.21%
29 | S=C(S)OC1CC2CC1C1CCCC21 (stereo not given) | 7.66%
30 | C=CCc1ccccc1OCC(O)CN[C@]1(C)CCC[C@H](C(C)(C)NC(=O)CBr)C1 (stereo not given in full) | 16.4%
31 | C[C@H](Cc1ccccc1)Nc1ncnc2c1ncn2[C@@H]1O[C@H](CO)[C@H](O)C1O (stereo not given in full) | 0.221%
32 | Cn1cnc2c(NCc3ccccc3)nc(NCCO)nc21 | 5.79%
33 | COc1cc2nc(N3CC=[N+](C(=O)c4ccco4)CC3)nc(N)c2cc1OC | 6.38%
34 | Nc1nc(N)c2nc(CNc3ccc(C(=O)NC(CCC(=O)O)C(=O)O)cc3)cnc2n1 (stereo not given) | 10.5%
35 | O=C(O)Cc1ccc(O)c(O)c1 | 5.56%
36 | C[N+](C)(C)CCCCCC[N+](C)(C)C | 5.27% and -2.94%
37 | CN1CCCC1CCOC(C)(c1ccccc1)c1ccc(Cl)cc1 (stereo not given) | 11.5%
38 | CNc1ncnc2c1ncn2[C@@H]1O[C@H](CO)[C@H](O)C1O (stereo not given in full) | 7.79%
39 | CCCCOc1cc(CC2CNC(=O)N2)ccc1OC (stereo not given) | 2.83%
40 | CC1=C(CC(=O)O)c2cc(F)ccc2/C1=C\c1ccc(S(C)=O)cc1 (stereo not given) | 5.19%
